From PubChem BioAssay (NCATS) come the findings set out here.

“And” between values parts separate entries of the source, which are not always exact repeats. Equal values may be shown once. Records with an inconclusive call do not appear. The source made the active and inactive calls. Unless noted, calls follow the shape of the dose curve; as a rule, active = well fitted curve in the direction sought with a large enough effect; inconclusive = small, poorly fitted or top-dose-only effect, or another doubt; inactive = no such curve, though single readings can be large; an effect the other way counts as inactive or inconclusive.

The target of test [1] is Alpha-galactosidase A (Homo sapiens) (UniProt P06280). Kind of test: Counterscreen for Glucocerebrosidase Inhibitors: qHTS Assay for Human alpha-Galactosidase at pH 4.5 (AID 992). Also: 0% is about no effect. A digest of the protocol: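 Each compound is preincubated briefly with 2 nM enzyme before substrate addition (80 uM); plates then sit 20 min at ambient temperature, are quenched with 1M NaOH/1M glycine, and read fluorometrically.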

Test [2] addresses alpha-glucosidase (Oryza sativa, rice) (UniProt Q653V4). Kind of test: Counterscreen for Glucocerebrosidase Inhibitors: qHTS Assay for Rice alpha-Glucosidase at pH 5.0 (AID 997).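 Also: 0% = full activity with enzyme and -100% = basal without enzyme.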 Put shortly:
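Endpoint fluorogenic assay at pH 5.0: compounds (0.7 nM to 77 uM) titrated against 4 nM rice enzyme and 400 uM 4-MU-alpha-glucoside for 20 min at room temperature; NaOH/glycine stop, read ex 365/em 440 nm, Hill-fitted AC50.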

Test [3] can be described thus: qHTS Assay for Lipid Storage Modulators (AID 1519; calls by dose curve; as to activity change, negative = inhibition: % is scaled to controls: 0 for no effect and ±100 for the full control effect). The following applies: Drosophila S3 cells, BODIPY lipid droplet/cell ratio, laser cytometry, cells loaded with oleic acid; for activity change, negative = inhibition: at 57.5 µM (top of the series). Put shortly: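 Cells seeded at 5,000 per well were treated with compounds over a concentration series and loaded with oleic acid (400 uM, as added). Lipid droplet fluorescence (488 nm excitation, 500-530 nm channel) was read by laser-scanning cytometry and normalized to 20 uM Triacsin C.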

Test [4] concerns the target DNA repair nuclease/redox regulator APEX1 (Homo sapiens) (UniProt P27695). Kind of test: qHTS Validation Assay for Inhibitors of the Human Apurinic/apyrimidinic Endonuclease 1 (APE1) (AID 1705;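 also: TAMRA fluorescence gain over two minutes as APE1 cuts a quenched THF abasic duplex; % is scaled to controls: 0 for no effect and ±100 for the full control effect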). A digest of the protocol: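 qHTS, 1536-well. APE1 + cpd 15 min RT → 50 nM TAMRA/BHQ-2 THF-abasic dsDNA substrate → kinetic fluorescence, 3 reads/60 s; delta(read3−read1) = reaction progress. No-enzyme buffer = negative control.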
A general note: qHTS replaces the single test concentration by a dilution series.

Test [5] is described as follows: Counterscreen for APE1 Inhibitors: Fluorescent Dye Displacement Validation Assay (AID 1707).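 Also: plate controls were ThO with dsDNA and no compound for no effect and ThO without dsDNA for full effect.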 Put shortly:
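Loss of Thiazole Orange fluorescence marks promiscuous DNA binders. The dye (250 nM) is mixed with 50 nM abasic-site dsDNA in pH7.5 Tris buffer containing MgCl2, then compounds are added and emission is read once.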
(The purpose of a counterscreen is to sort out artefacts and off-target activity.)

The target of test [6] is Endonuclease 4 (Escherichia coli (strain K12)) (UniProt P0A6C1). Description: Counterscreen for APE1 Inhibitors: qHTS Validation Assay for Inhibitors of Endonuclease IV (AID 1708). Also: % is scaled to controls: 0 for no effect and ±100 for the full control effect. A digest of the protocol: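 Conditions: 2 nM enzyme, 50 nM TAMRA/BHQ-2 substrate, pH 7.5 Tris buffer with 2 mM MgCl2, RT. Compound preincubation 15 min; readout three fluorescence reads 60 s apart, third-minus-first.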

A short description of test [7]: Cell Viability - LYMP2-007 (AID 979).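 Also: cells exposed to compound for 24 h before reading; 0% = DMSO only and the negative end = 92 µM tetraoctylammonium bromide; nearly all actives have a fitted effect of over 60% in size.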 Put shortly:
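Cells are seeded at 2500 per well and rested 5 hr. Compounds are then added over a concentration series for 24 hr at 37 C. CellTiter-Glo is added for 30 min at room temperature before luminescence reading.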

Test [8] is described as follows: Cell Viability - LYMP2-008 (AID 980).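 Also: cells exposed to compound for 24 h at 37 °C; % is scaled to controls: 0 for no effect and ±100 for the full control effect; nearly all actives have a fitted effect of over 60% in size.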 Put shortly: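 Cells seeded at 2500/well and rested 5 hr at 37 C; compounds added over a concentration range and incubated 24 hr at 37 C; CellTiter-Glo added, 30 min at room temperature; luminescence read and AC50 fitted with Hill model.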
A short description of test [9]: Cell Viability - LYMP2-010 (AID 981).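 Also: cells exposed to compound for 24 hours at 37 °C; % is scaled to controls: 0 for no effect and ±100 for the full control effect; nearly all actives have a fitted effect of over 55% in size.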 A digest of the protocol: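 Steps: seed 2500 LYMP2-010 cells per well; incubate 5 hr at 37 C; add compound; incubate 24 hr at 37 C; add CellTiter-Glo, wait 30 min at room temperature; read luminescence. Concentration-response fitted to Hill equation for AC50.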
Test [10] can be described thus: Cell Viability - LYMP2-012 (AID 982).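 Also: cellular ATP by luciferase luminescence where a drop means cytotoxicity; cells exposed to compound for one day before reading; 0% = DMSO only and full loss = 92 µM tetraoctylammonium bromide; nearly all actives have a fitted effect of over 55% in size.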
Test [11] can be described thus: Cell Viability - LYMP2-014 (AID 983).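 Also: cells exposed to compound for 24 h at 37 °C; plate controls were DMSO only for no effect and 92 µM tetraoctylammonium bromide for full effect; nearly all actives have a fitted effect of over 50% in size.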 Put shortly: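 Cells are plated at 2500/well and left 5 hr at 37 C. Compounds are added across a concentration range and incubated 24 hr at 37 C in complete medium. CellTiter-Glo is added, and luminescence is read after 30 min at room temperature.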
The nature of test [12]: Cell Viability - LYMP2-016 (AID 984).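 Also: cells exposed to compound for 24 hours at 37 °C; % is scaled to controls: 0 for no effect and ±100 for the full control effect; nearly all actives have a fitted effect of over 55% in size.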 A digest of the protocol: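 Cells were seeded at 2500 per well and rested 5 hr before a 24 hr compound exposure at 37 C. Viability was then gauged as cellular ATP by luciferase luminescence, with AC50 values fitted to the Hill equation.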
The nature of test [13]: Cell Viability - LYMP2-020 (AID 986).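 Also: cells exposed to compound for 24 h at 37 °C; plate controls were DMSO only for no effect and tetraoctylammonium bromide at 92 µM for full effect; nearly all actives have a fitted effect of over 55% in size.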 A digest of the protocol: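 Seed 2500 cells per well and incubate 5 hr at 37 C. Add compounds at a concentration series and incubate 24 hr at 37 C. Add CellTiter-Glo, wait 30 min at RT, read luminescence, and fit a Hill curve for AC50.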
The nature of test [14]: Cell Viability - LYMP2-022 (AID 987). Put shortly: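 Cells were seeded at 2500 per well, rested 5 hr at 37 C, and treated with titrated compounds for 24 hr at 37 C. Cellular ATP was then quantified by luciferase luminescence, and AC50 values were derived from Hill-modelled concentration-response curves.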
The nature of test [15]: Cell Viability - LYMP2-024 (AID 988).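 Also: plate controls were DMSO only for no effect and 92 µM tetraoctylammonium bromide for full effect; nearly all actives have a fitted effect of over 60% in size.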 Put shortly: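 qHTS cytotoxicity, human lymphoblastoid line, complete medium; 24 h cpd treatment, 37 C; CellTiter-Glo ATP luminescence readout; tetraoctylammonium bromide positive control; AC50 via Hill fit.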
A short description of test [16]: Cell Viability - LYMP2-026 (AID 989).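 Also: cells exposed to compound for 24 h at 37 °C; % is scaled to controls: 0 for no effect and ±100 for the full control effect; nearly all actives have a fitted effect of over 50% in size.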 A digest of the protocol:
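Cells are seeded at 2500 per well and held 5 hr at 37 C. Compounds are added in concentration series for 24 hr, then CellTiter-Glo reagent is applied and luminescence read.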

Test [17] can be described thus: Cell Viability - LYMP1-002 - Assay at 24 hr (AID 993). Also: % is scaled to controls: 0 for no effect and ±100 for the full control effect. A digest of the protocol: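 Acute toxicity is measured as concentration-dependent loss of cellular ATP in a human lymphoblastoid line (Coriell LYMP1-002) after 24 h treatment in complete medium. ATP is quantified by luciferase luminescence and AC50 derived by Hill modelling.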
A short description of test [18]: Cell Viability - LYMP1-002 - Assay at 40 hr (AID 994).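 Also: 0% = DMSO only and full inhibition = 92 µM tetraoctylammonium bromide; nearly all actives have a fitted effect of over 60% in size.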 Put shortly:
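Cells are plated at 2500 per well and rested 5 hr at 37 C. Compounds are added and incubated 40 hr at 37 C. CellTiter-Glo reagent is added for 30 min at room temperature before luminescence is read.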

A short description of test [19]: Cell Viability - LYMP2-018 (AID 985).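 Also: plate controls were DMSO only for no effect and tetraoctylammonium bromide at 92 µM for full effect; nearly all actives have a fitted effect of over 50% in size.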 Put shortly: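 Seed 2500 lymphoblastoid cells per well, incubate 5 hr at 37 C, add compound and incubate 24 hr at 37 C, add CellTiter-Glo, wait 30 min at room temperature, then read luminescence.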
Setting [20] is: measured here: cell count channel max response.
[21] abbreviates: measured here: lipid channel max response.

Sequence of Alpha-galactosidase A (Homo sapiens) (P06280 whole entry, looked up): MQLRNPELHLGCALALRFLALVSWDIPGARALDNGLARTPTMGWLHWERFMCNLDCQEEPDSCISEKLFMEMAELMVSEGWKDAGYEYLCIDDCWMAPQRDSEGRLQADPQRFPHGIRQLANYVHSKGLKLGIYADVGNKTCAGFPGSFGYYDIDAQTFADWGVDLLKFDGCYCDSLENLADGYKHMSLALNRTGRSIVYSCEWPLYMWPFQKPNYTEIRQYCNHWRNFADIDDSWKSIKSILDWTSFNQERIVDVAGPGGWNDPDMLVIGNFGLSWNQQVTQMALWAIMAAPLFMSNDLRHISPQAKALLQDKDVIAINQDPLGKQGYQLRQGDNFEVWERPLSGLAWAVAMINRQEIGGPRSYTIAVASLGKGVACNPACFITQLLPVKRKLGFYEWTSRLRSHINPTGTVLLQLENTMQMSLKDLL
Sequence of DNA repair nuclease/redox regulator APEX1 (Homo sapiens) (P27695 whole entry, looked up): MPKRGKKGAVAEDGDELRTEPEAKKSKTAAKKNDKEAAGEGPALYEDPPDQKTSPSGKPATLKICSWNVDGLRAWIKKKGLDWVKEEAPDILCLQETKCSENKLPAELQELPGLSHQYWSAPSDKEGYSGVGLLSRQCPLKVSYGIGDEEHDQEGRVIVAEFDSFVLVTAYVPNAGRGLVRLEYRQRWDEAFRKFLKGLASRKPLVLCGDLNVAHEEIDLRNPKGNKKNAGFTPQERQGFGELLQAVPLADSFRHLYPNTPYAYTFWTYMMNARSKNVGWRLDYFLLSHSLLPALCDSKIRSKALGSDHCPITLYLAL

As for `Nc1cc(=O)[nH]c(N)n1`, the result in test [1] and in [2] was inactive. Also, in [3], the activity change, negative = inhibition is 1.9% (inactive). In addition, the max response in [3] (setting [20]) is -3.41%; in [3] (setting [21]), -1.88%. Also, the Potency entry in test [4], in [5] and in test [6] was “inactive” each time.

As to `NC1CCN(c2cccc(Cl)n2)CC1`, the compound was called inactive in [1] and in test [2]. The activity change, negative = inhibition in test [3] is 5.71% (inactive) and 0.974% (inactive). Also, the max response is -16.7% and 37.1% in test [3] (setting [20]); -10.9% and 36.3% in test [3] (setting [21]). For the same compound, the Potency entry in test [4], in [5] and in test [6] was “inactive” each time.

Regarding `C[C@]12C[C@H](O)[C@H]3[C@@H](CCC4=CC(=O)CC[C@@]43C)[C@@H]1CC[C@@H]2C(=O)CO`, the Potency entry in [7], in [8], in test [9], in test [12], in test [13] and in test [14] was “inactive” throughout. Besides, the Potency result in [16], in test [17] and in test [18] was “inactive” in each case. For the same compound, the call in test [10], in [11], in [15], in test [1] and in [2] was inactive.

Take `Cc1cc2nc3c(=O)[nH]c(=O)nc-3n(C[C@H](O)[C@H](O)[C@H](O)CO)c2cc1C`: the Potency result in [7], in test [8], in test [9], in test [12], in test [19] and in test [13] was “inactive” each time. Also, the Potency entry in [14], in [16], in test [17] and in [18] was “inactive” in each case. Besides, the result in test [10], in test [11] and in [15] was inactive.

On to `NCCNCCNCCN`, for which the Potency result in test [7], in [8], in test [9], in [12], in test [19] and in [13] was “inactive” throughout. Moreover, the Potency result in [14], in test [16], in test [17] and in [18] was “inactive” in each case. Besides, the compound was classed as inactive in test [10], in [11] and in test [15].

Regarding `C[C@H]1O[C@@H](n2cc(F)c(=O)[nH]c2=O)[C@H](O)[C@@H]1O`, the activity change, negative = inhibition in [3] was -0.32% (inactive). The max response in test [3] (setting [20]) came out at 40.7%; in test [3] (setting [21]), 39.7%. The Potency entry in [4], in test [5] and in test [6] was “inactive” throughout.

As to `CC(C)C(=O)c1c(C(C)C)nn2ccccc12`, the result in test [1] and in [2] was inactive. In addition, the Potency result in test [4], in [5] and in [6] was “inactive” in each case.

As to `CN(C)CCOC(C)(c1ccccc1)c1ccccn1` (stereo not drawn), the activity change, negative = inhibition in test [3] was 3.29% (inactive). Besides, the max response in test [3] (setting [20]) is -15.9%; in test [3] (setting [21]) it was -9.47%. The Potency entry in test [4], in test [5] and in test [6] was “inactive” throughout.
